Data reported in PubChem BioAssay AID904 (National Center for Advancing Translational Sciences (NCATS), 2007).
About 530 (0.96%) of roughly 55,000 compounds were called active. Roughly 7% stayed inconclusive and do not appear here. The sample as a whole holds a higher share of actives than the screen did. Unmarked numbers belong to inactive results. Calls come from the whole dose curve; as a rule, active = well fitted cell-killing curve with a large enough effect; inconclusive = small, poorly fitted or top-dose-only effect; inactive = no such curve, though single readings can be large or run the other way.

Assay: qHTS Screen for Compounds that Selectively Target Cancer Cells with p53 Mutations: Cytotoxicity of p53 Null Cells at the Nonpermissive Temperature; note: nearly all actives have a fitted effect of over 50% in size;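 for activity, negative = cell killing: 0% = DMSO only and -100% = full killing by 100 µM tamoxifen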
Conditions: H1299 p53-null (neo) cells, 39C, ATPlite viability, 24 h; series mostly up to 46.1 µM; activity, negative = cell killing: at the top concentration
From the text: NIH Chemical Genomics Center [NCGC] NIH Molecular Libraries Screening Centers Network [MLSCN] MLSCN Grant: 1 X01 MH079844-01 Assay Submitter (PI): Dr. SUN, YI, University of Michigan NCGC Assay Overview: Synthetic Lethal Screen for Compounds to Kill Cancer Cells with p53 Mutation. Tumor suppressor gene p53 serves as a major cellular barrier against tumorigenesis. […] The goal of this screening is to identify small molecule probes that selectively kill cancer cells with mutations in p53. This screening was carried out using two lines of H1299 lung cancer cells. The H1299-p53 A138V line express a temperature sensitive p53 mutant (p53ts) in which the mutant p53 protein (A138V) is in the mutant confirmation when grown at 39C (the nonpermissive temperature) and in the wild type conformation when grown at 32C (the permissive temperature). A H1299-neo line (p53 null) grown at both 39C and 32C were used as counter-screens to filter out false positive associated with temperature shifting. The small molecular compounds that selectively target mutant p53-containing cancer cells were selected as candidate probes for further study. A cytotoxicity assay based on the measurement of ATP contents in cells was used in this screen. Concentration-responses of all the compounds in the library collection were determined in qHTS using the cell lines and temperature conditions as above.
NCGC Assay Protocol Summary: Both the H1299-p53A138V and H1299-neo cell lines were provided by Dr.Yi Sun, a PI at the University Michigan. The cells were maintained and cultured at 37C. The resuspended frozen cells were used to plate the cells in the 1536-well assay plates at a density of 600 cells per well in 5 ul medium. The assay plates with the cells were incubated at 37C for 16 to 30 hours before the experiments. The library compounds in DMSO solution were added to the cells in assay plates and incubated 24 hours at 39C (for mutant p53 conformation) or 32C (for normal p53 conformation as control). An ATP_lite assay kit (PerkinElmer) was used to determine the cell viability. Tomaxifen (100uM) was used as the positive control for cell killing. Data were normalized to the controls for basal activity (DMSO only) and 100% killing (100uM tamoxifen). AC50 values were determined from concentration-response data modeled with the standard Hill equation. P53 assay protocol: 1. Reagent; 5 uL H1299-p53A138V or H1299-neo cell cells/well 2. Time; overnight; 37C incubation 3. Compounds; 23 nL; 5.9 nM to 46 uM 4. Controls; 23 nL; Tamoxifen 100 uM 5. Time; 24 hr; 39C incubation 6. Reagent; 3 uL; ATP_Lite reagent 7. Time; 20 min; Room Temperature 8. Detection; Luminescence; Viewlux plate reader Keywords: p53, synthetic lethal, cancer, cell viability, cytotoxicity, H1299 cell line, luminescence, MLSMR, MLSCN, NIH Roadmap, qHTS, NCGC
Potency is the fitted concentration of half-maximal effect.

Compound | Potency | activity, negative = cell killing
O=C(Nc1ccc(Cl)cc1C(=O)c1ccccc1)c1cc(Cl)cc(Cl)c1 |  | -5.04%
COC(=O)COc1cc(C)cc2oc(=O)c3c(c12)CCCC3 |  | 9.68%
Cc1ccc(-n2c(/C=C/c3cccc(C(F)(F)F)c3)nc3ccccc3c2=O)cc1 |  | -19.2%
CCOc1ccc(C(NC(=O)c2cc(OC)c(OC)c(OC)c2)c2cc(Cl)c3cccnc3c2O)cc1 (stereo not given) | 3.55 µM (active) | 
CN(C)c1cccc(C(=O)Nc2nc3ccc(S(=O)(=O)NC(C)(C)C)cc3s2)c1 |  | 37.8%
